# Ba CapD inh: blocks the Bacillus anthracis CapD enzyme; purified CapD enzyme, fluorescence intensity read-out; hits give low values; z-score (no concentration beside the values); hit rate 0.23% among 140,000; AID 492967; in the data active means z-score mostly below about -2.9, no sharp cut-off; inactive means mostly above about -1.9
# Numbers stand for hits; - = inactive. The sample as a whole holds a higher share of hits than the screen did.
SMILES,Ba CapD inh
CCOc1cc(C=C2C(=O)NC(=O)NC2=O)ccc1OCCOc1ccc(C)cc1,-
CCOC(=O)c1cnc(=S)[nH]c1N,-
CCOC(=O)c1cnc2cc(C)nn2c1C,-
CCOC(=O)c1c[nH]c(=S)[nH]c1=O,-7.04
CCc1ccc(/C=C2\C(=N)N3N=C(N4CCCC4)SC3=NC2=O)cc1,-
CC(=NCCc1ccc(F)cc1)C1=C(O)c2ccccc2C1=O,-4.78
O=C1/C(=C\c2ccc(Br)o2)CC/C1=C/c1ccc(Br)o1,-
CC(C)(C)Sc1ccccc1CN1CCN(C(=O)OCc2ccc([N+](=O)[O-])cc2)CC1,-
CCc1ccc2oc(C(=O)N(Cc3ccc(N(C)C)cc3)Cc3ccco3)cc(=O)c2c1,-
O=C(Cn1ncc2c([nH]c3ccccc32)c1=O)NC1CCCC1,-
COCC(=O)Nc1ccc(-c2cn3cccnc3n2)cc1,-
COc1ccc(CN2C(=O)c3ccccc3C2=O)cc1,-
O=C1CC(c2nc3ccccc3[nH]2)CN1c1ccccc1 (configuration not stated),-
CN1CCN(C(c2ccccn2)c2cc(Cl)c3cccnc3c2O)CC1 (configuration not stated),-8.05
CC(C(=O)O)N1C(=O)/C(=C\c2ccco2)SC1=S (configuration not stated),-4.9
O=c1c2nccnc2nc(SCc2ccc(F)cc2)n1Cc1ccccc1,-
CC(=O)Nc1ccc(NC(=O)CSc2ncccc2C(=O)O)cc1,-
O=C(NN1S(=O)(=O)c2ccccc2S1(=O)=O)c1ccc(Br)cc1,-
CCOC(=O)CC1C(=O)NCCN1Cc1ccco1 (configuration not stated),-
O=C(CCC1CCCCC1)Nc1ccc(-c2cn3cccnc3n2)cc1,-4.46
O=c1c(N2CCC3(CC2)OCCO3)csc2ccccc12,-
CCCCC1(C)OC(=O)C(=Cc2ccc(OCC)c(OC)c2)C(=O)O1 (configuration not stated),-
CC(C)(C)c1cc2nc(C(F)(F)F)cc(N3CCN(C(=O)C4CC4C(=O)O)CC3)n2n1 (configuration not stated),-
COc1cc(/C=C2\SC(=S)N(NC(=O)c3ccc(Br)cc3)C2=O)cc(OC)c1OC,-
CC1(C)OC(=O)C(=Cc2cccs2)C(=O)O1,-
SMILES,Ba CapD inh
CC(=O)c1cnc2cc(C)nn2c1C,-
COc1cc(/C=C2/SC(=S)N(NC(C)=O)C2=O)ccc1O,-4.8
Cc1ccc(/C=C2/SC(=S)N(C(C)C(=O)O)C2=O)o1 (configuration not stated),-
COc1nc(-c2ccccc2)cc(C(F)(F)F)n1,-
COc1cc([N+](=O)[O-])c(OC)cc1SCC(=O)NNS(=O)(=O)c1ccc(Cl)cc1,-
O=C(NN1S(=O)(=O)c2ccccc2S1(=O)=O)c1cscn1,-6
N=C1/C(=C\c2ccc(-c3cccc(C(=O)O)c3)o2)C(=O)N=C2SC(N3CCCCC3)=NN12,-3.81
O=C(c1ccc(S(=O)(=O)NC2CCCc3ccccc32)s1)N1CCCC1 (configuration not stated),-
O=C(NCc1ccco1)NCC(F)(F)F,-
CCCOc1ccc(Oc2nc(N(C)C)nc(N3CCCC3)n2)nn1,-
CCC(=O)Nc1ncnc2sc3c(c12)CCCC3,-
COC(=O)/C(C#N)=C/c1ccccc1C,-4.3
CCc1ccc2c(c1)C1C=CCC1C(c1ccc(C(=O)O)cc1)N2 (configuration not stated),-
CC(C)NC(=S)N/N=C/c1ccco1,-4.04
CCOC(=O)c1cc(-c2ccc(/C=C3/NC(=S)NC3=O)o2)ccc1Cl,-
CC(=O)N=C1SC2CS(=O)(=O)CC2N1Cc1ccccc1 (configuration not stated),-
CN(C)/C=C/C=C1C(=O)CCCC1=O,-
CCOC(=O)/C(C#N)=C/c1ccccc1,-
Cn1cccc1/C=C1\SC(=S)NC1=O,-4.3
N#CCC(=O)Nc1ccccc1Oc1ccccc1,-
CN1C(=O)C(=Cc2ccc(-c3cccc(C(=O)O)c3)o2)C(=O)N(C)C1=S,-
FC(F)(F)c1ccncc1-c1nc(-c2cc(Cl)cc(Cl)c2)no1,-
CN1/C(=C\C=Nc2cccc(C(=O)O)c2)C(C)(C)c2ccccc21,-
CN1/C(=C/C=N/O)C(C)(C)c2ccccc21,-
O=C(Nc1ncnc2sc3c(c12)CCCC3)c1ccc(F)cc1,-
SMILES,Ba CapD inh
Nc1ccccc1C(=O)Cc1ccccc1,-
COC(=O)c1ccn(-c2nc(-c3ccco3)cc(C(F)(F)F)n2)n1,-
C=C1C(C(=O)NCc2ccco2)C1C(=O)NCc1ccco1 (configuration not stated),-10
CC(=O)Oc1cn(OC(C)=O)c2ccc(Br)cc12,-
COc1ccc2c(c1)[nH]c1c(=O)n(CCN3CCCCC3C)cnc12 (configuration not stated),-
CCOC(=O)c1oc2c(c1C)-c1nn(CC)cc1CC2,-
O=C(O)CCN1C(=O)/C(=C/c2ccco2)SC1=S,-6.1
Cn1c(=O)n(C)c2cc(S(=O)(=O)N(Cc3ccccc3)C(=O)c3ccncc3)ccc21,-7.59
CCc1ccc(N=Cc2c[nH]c3ccccc23)cc1,-
COc1ccc(CCNC(=O)C(C(C)C)N2C(=O)c3ccccc3C2=O)cc1 (configuration not stated),-4.84
O=C(NCc1ccco1)C1c2ccccc2Oc2ccccc21,-
Oc1c(C(c2ccccc2Cl)N2CCCCC2)ccc2cccnc12 (configuration not stated),-
CCN(c1ccccc1)c1cc(N(C)C)c2nonc2c1[N+](=O)[O-],-
O=[N+]([O-])c1ccc(SCCO)c2nonc12,-3.98
Cc1cc2ncc(C(=O)/C=C/N(C)C)c(C)n2n1,-5.12
O=c1c2cccnc2nc(SCc2ccccc2F)n1Cc1ccccc1,-
CCOC(=O)C1=C(CCl)OC(N)=C(C#N)C1c1ccc(F)c(Br)c1 (configuration not stated),-
CC1=C(C#N)C(c2sccc2C)C2=C(CCCC2=O)N1 (configuration not stated),-
COc1ccc(CCNC(=O)C(F)(F)F)cc1,-
COc1ccc(OCC(CN(C)C2=NS(=O)(=O)c3ccccc32)OC(=O)c2ccc(C)cc2)cc1 (configuration not stated),-
C=CCNc1ccc2c3c1cccc3c(=O)n1c3ccccc3nc21,-
COc1cc(/C=c2\sc3nc(-c4ccccc4C)nn3c2=O)cc(Br)c1OC(C)=O,-
Cc1cc(C)c(C(=O)O)c(CC(C)(C)C(=O)N2CCN(c3ncccc3C(F)(F)F)CC2)c1,-
Cn1c(=O)c(=O)n(C)c2cc(S(=O)(=O)CCC(=O)NCc3ccccc3)ccc21,-
O=C(O)CCN1C(=O)/C(=C/c2ccccc2)SC1=S,-
SMILES,Ba CapD inh
CC(=O)N1C(=O)c2ccc([N+](=O)[O-])cc2C1=O,-
O=C1C2CCC3(CC2C(=O)N1Cc1ccccc1)OCCO3 (configuration not stated),-
Cc1nc2ccc(Cl)cc2c2c1C(=O)N(CCc1ccccn1)C2=O,-
COC(=O)c1ccc2c(=O)n(CCN3CCOCC3)c(SCC(=O)c3ccc(Br)cc3)nc2c1,-
CCOC(=O)C1=CN(c2cc(C)ccc2C)C=C(C(=O)OCC)C1c1cc(OC)c(OC)c(OC)c1,-
CN1/C(=C\C=Nc2ccc(C(=O)O)cc2)C(C)(C)c2ccccc21,-3.21
CN(C)C(=O)N1CCC(Cc2ccccc2)CC1,-
CCOc1ccc(N2CCN(C(=O)OCCc3cccc4ccccc34)CC2)cc1,-
c1ccc(C2=Nc3ccccc3SC2c2nc3ccccc3[nH]2)cc1 (configuration not stated),-4.06
CC(=O)Oc1ccc(C2Nc3ccc(C(=O)O)cc3C3C=CCC32)c(OC(C)=O)c1 (configuration not stated),-4.42

# Compound activity: PubChem, ICCB-Longwood Screening Facility, Harvard Medical School
